# CYP2C19 act: increases human CYP2C19 enzyme activity | AID 1025 | recombinant CYP2C19, luciferin-H EGE luminescence; hits give high values; 0 = fully inhibited enzyme, 1 = untreated enzyme | 96,000 tested, under 10 active | activation factor at 5 µM;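 active means activation factor of at least 2 at 5 µM in the primary screen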
# sEH inh: soluble epoxide hydrolase (human) inhibition. recombinant human sEH enzymatic activity assay. inhibition, % at 2 µM. 91,000 tested, 0.34% active. AID 707; in the data active means inhibition above about 80%
# sEH activator: activators of human soluble epoxide hydrolase; 91,000 tested, 0.04% active; purified human sEH enzymatic activity, activator screen; AID 717; activation, % at 2 µM; in the data active means activation above about 37%
# CYP2C19 inh: inhibitors of human CYP2C19; P33261; CYP2C19 Supersomes, luciferin-H EGE luminescence, 30 min; inhibition, % at 5 µM; 96,000 tested, 21% active; AID 778;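 active means CYP2C19 inhibition above a set limit at 5 µM in the primary screen, cut at about 50% in these data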
# CYP2C9 inhib: blocks human cytochrome P450 2C9. P11712. CYP2C9 Supersomes, luciferin-H conversion, luminescence. inhibition, % at 5 µM. 96,000 tested, 20% active. AID 777;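 active means blocking of liver enzyme CYP2C9 beyond about 50% at 5 µM, limit read from the data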
# Target sequence (P11712 whole entry, looked up): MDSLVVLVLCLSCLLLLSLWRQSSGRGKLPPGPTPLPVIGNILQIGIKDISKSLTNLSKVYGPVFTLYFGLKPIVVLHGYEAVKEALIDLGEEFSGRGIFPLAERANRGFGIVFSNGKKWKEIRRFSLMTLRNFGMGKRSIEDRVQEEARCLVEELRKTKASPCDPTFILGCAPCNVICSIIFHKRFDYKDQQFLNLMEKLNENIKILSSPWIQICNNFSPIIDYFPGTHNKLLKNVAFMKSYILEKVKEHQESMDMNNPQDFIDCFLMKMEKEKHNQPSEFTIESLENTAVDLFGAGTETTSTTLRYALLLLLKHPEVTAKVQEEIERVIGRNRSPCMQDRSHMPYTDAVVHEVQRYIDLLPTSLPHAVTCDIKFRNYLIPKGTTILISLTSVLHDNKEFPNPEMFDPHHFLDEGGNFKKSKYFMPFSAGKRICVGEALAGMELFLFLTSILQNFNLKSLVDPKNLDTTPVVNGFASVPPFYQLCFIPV
# CYP2C9 activ: increases human cytochrome P450 2C9 activity | AID 1024 | activation factor at 5 µM | 96,000 tested, 1.4% active | recombinant CYP2C9, luciferin-H conversion, luminescence; hits give high values; factor 1 = untreated enzyme, 0 = blocked | P11712;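 active means activation factor of 2 or more for CYP2C9 at a 5 µM dose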
# Numbers stand for hits; . = inactive; / = no result given. Sampled rows, rich in hits. Any-hit rate of the full collection: about 27%.
SMILES,CYP2C19 act,sEH inh,sEH activator,CYP2C19 inh,CYP2C9 inhib,CYP2C9 activ
Cc1ccc(S(=O)(=O)Cc2ccc(C(=O)NCCCN3CCCC3=O)o2)cc1,.,.,.,.,.,.
Cc1ccc(C(=O)c2cc3c(cc2N)OCCO3)cc1,.,/,/,67,68,.
C/C(N)=C(/C#N)C(=O)CSc1nc2ccccc2[nH]1,.,.,.,70.9,.,.
O=C(OCCN=C1NS(=O)(=O)c2ccccc21)C1CC(=O)N(c2ccc(Cl)cc2)C1 (configuration not stated),.,.,.,.,63,.
O=C(NCC1CCCO1)C1CC(c2ccccc2Cl)=NO1 (configuration not stated),.,.,.,56,.,4.2
O=C(COc1cccc2ccccc12)NNC(=O)[C@@H]1CCCC[C@@H]1C(=O)O,.,.,.,.,.,.
Cc1ccc(C)c(SCc2noc(C(=O)NCC3CCCO3)c2C(=O)O)c1 (configuration not stated),.,.,.,.,.,.
Cc1ccc(NC(=O)CCC(=O)NNC(=O)c2ccco2)cc1C,.,.,.,.,.,.
CCOC(=O)c1cc(NC(=O)c2c(C)noc2C)cc(C(=O)OCC)c1,.,.,.,.,75,.
Cn1c(N2CCN(C(=O)NC34CC5CC(CC(C5)C3)C4)CC2)nc2ccccc21,/,.,.,/,/,/
CC1CCCCN1C(=O)C1CC(c2ccc(F)cc2)=NO1 (configuration not stated),.,.,.,.,.,.
O=C1CCCCCN1CP(=O)(O)CN1CCOCC1,.,/,/,.,.,.
CC(=O)C1=C(c2ccccc2)NC(=O)NC1c1ccccc1OCC(=O)NCc1ccccc1 (configuration not stated),.,.,.,90,95,.
CN(CCOc1ccccc1)S(=O)(=O)c1ccc2oc3ccccc3c2c1,.,.,.,52,.,.
CCOC(=O)c1c(N)sc(C(O)(C(F)(F)F)C(F)(F)F)c1-c1ccc(F)cc1,.,.,.,.,74.8,.
CCCCn1c(=O)c(C(=O)c2ccccc2)nc2ccccc21,.,.,.,.,.,.
CC(C)Nc1nnc(SCC(=O)c2c(N)n(Cc3ccccc3)c(=O)n(C)c2=O)s1,.,.,.,.,58,.
NC(=O)C1CCN(C(=O)c2ccc(CS(=O)(=O)c3c(Cl)cccc3Cl)o2)CC1,.,.,.,.,.,.
Cn1c(COc2ccccc2)nnc1SCCC(=O)Nc1ccccc1,.,/,/,74,88,.
O=S(=O)(Nc1ccc2c(c1)nc1n2CCOC1)c1ccc(Cl)cc1,.,/,/,.,73,.
COc1ccc(-c2nc(N)ncc2Oc2ccccc2Br)c(O)c1,.,.,.,.,.,.
Cc1ccc(C(=O)O)cc1-c1ccc(/C=C2/NC(=O)N(c3ccccc3)C2=O)o1,.,.,.,.,.,.
Cc1cc(C)nc(SCC(=O)Nc2ccc(S(=O)(=O)NC(C)(C)C)cc2)n1,.,.,.,.,58.3,.
CCc1ccccc1S(=O)(=O)Cc1ccc(C(=O)NCc2ccc3c(c2)OCO3)o1,.,.,.,54,95,.
COc1ccc(CCn2nnc(-c3ccc(NC(C)=O)c(Cl)c3)n2)cc1,/,.,.,/,/,/
SMILES,CYP2C19 act,sEH inh,sEH activator,CYP2C19 inh,CYP2C9 inhib,CYP2C9 activ
Cc1ccccc1N/C=C/C(=C(C#N)C#N)N(C)C,.,.,.,.,.,.
CC(C)c1nnc(SCC(=O)N2CCOCC2)n1C,/,.,.,/,/,/
COc1ccc(C2(C(=O)NCC3CCCO3)CCOCC2)cc1 (configuration not stated),.,.,.,.,.,.
CCOC(=O)C1CCCN(Cc2cccs2)C1 (configuration not stated),.,.,.,88,.,.
COCCn1nnnc1C(C(C)C)N(Cc1cccnc1)Cc1ccccc1Cl (configuration not stated),.,.,.,95.3,.,.
CCOc1cc(-c2noc(N)c2C#N)cc(OCC)c1OCC,.,.,.,.,53,.
CCN1CCN(c2c(Cl)cccc2NC(=O)c2ccc3c(c2)OCCO3)CC1,.,.,.,.,.,.
CCN(CC(=O)NC(C)C)Cc1nc2sc3c(c2c(=O)[nH]1)CCC3,.,.,.,.,.,.
CC(C)C(=O)Nc1ccc(NC(=O)c2cc3ccccc3o2)cc1,.,.,.,.,.,.
CCOC(=O)C1=C(C)Nc2ncnn2C1c1ccc(N(C)C)cc1 (configuration not stated),.,/,/,.,.,.
O=C(CCn1c(=O)oc2ccccc21)Nc1ccccc1,.,.,.,60.7,.,.
CC(CCc1ccccc1)NC(=O)C1CCN(S(=O)(=O)N2CCCCC2)CC1 (configuration not stated),.,/,/,.,.,.
